PfM18AAP inh = PfM18AAP inhibitors, malaria aminopeptidase, primary screen, biochemical, QFRET, recombinant enzyme | inhibition, % at 7.35 µM | 1.2% of 290,000 active | H-Glu-NHMec fluorogenic cleavage | M18 aspartyl aminopeptidase (Plasmodium falciparum 3D7);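 active = inhibition above the campaign mean inhibition over all tested compounds plus 3 SD, cut at about 28% in these data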;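 also: 0% = plate median of test compound wells and 100% = 2 mM ZnCl2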
ALR inh = inhibitors of human ALR sulfhydryl oxidase, primary screen, biochemical, H2O2 detection, HRP-luminol luminescence, single point. FAD-linked sulfhydryl oxidase ALR (Homo sapiens), P55789. purified ALR, DTT oxidation. inhibition, % (test concentration not listed). 3.8% of 290,000 active;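 active = mean replicate inhibition above about 79%, with every replicate also reaching it, limit read from the data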
PolyA inh = polyadenylation inhibitors in yeast reporter cells, primary screen, luminescence, S. cerevisiae | S. cerevisiae SKY197-pL101 polyadenylation reporter, beta-gal luminescence; efflux-impaired pdr1/pdr3 knockout yeast; score 100 = 6 SD above DMSO | activity score, % at 12 µM | 0.02% of 300,000 active | AID 1875, 2009;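 active = lowest replicate activity score at least 50, where 100 means six control SD above control mean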;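 also: yeast exposed to compound for 9 h at 30 °C; higher score means more reporter readthrough which indicates perturbed polyadenylation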
IDE cell inh = human IDE inhibitors in live cells, primary screen, fluorescence polarization, HEK cells, FAbetaB substrate | Insulin-degrading enzyme (Homo sapiens), P14735 | inhibition, % at 5.59 µM | 0.41% of 320,000 active | FAbetaB cleavage;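 active = percent inhibition above the average of all tested compounds plus 3 SD, set per screening campaign, cut at about 16% in these data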;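 also: IDE supplied by intact live HEK cells; FP after avidin binding of uncleaved biotin substrate so inhibition keeps polarization high; 0% = DMSO wells and 100% = 60 µM reference IDE inhibitor Ii1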
Target sequence (P14735 whole entry, looked up): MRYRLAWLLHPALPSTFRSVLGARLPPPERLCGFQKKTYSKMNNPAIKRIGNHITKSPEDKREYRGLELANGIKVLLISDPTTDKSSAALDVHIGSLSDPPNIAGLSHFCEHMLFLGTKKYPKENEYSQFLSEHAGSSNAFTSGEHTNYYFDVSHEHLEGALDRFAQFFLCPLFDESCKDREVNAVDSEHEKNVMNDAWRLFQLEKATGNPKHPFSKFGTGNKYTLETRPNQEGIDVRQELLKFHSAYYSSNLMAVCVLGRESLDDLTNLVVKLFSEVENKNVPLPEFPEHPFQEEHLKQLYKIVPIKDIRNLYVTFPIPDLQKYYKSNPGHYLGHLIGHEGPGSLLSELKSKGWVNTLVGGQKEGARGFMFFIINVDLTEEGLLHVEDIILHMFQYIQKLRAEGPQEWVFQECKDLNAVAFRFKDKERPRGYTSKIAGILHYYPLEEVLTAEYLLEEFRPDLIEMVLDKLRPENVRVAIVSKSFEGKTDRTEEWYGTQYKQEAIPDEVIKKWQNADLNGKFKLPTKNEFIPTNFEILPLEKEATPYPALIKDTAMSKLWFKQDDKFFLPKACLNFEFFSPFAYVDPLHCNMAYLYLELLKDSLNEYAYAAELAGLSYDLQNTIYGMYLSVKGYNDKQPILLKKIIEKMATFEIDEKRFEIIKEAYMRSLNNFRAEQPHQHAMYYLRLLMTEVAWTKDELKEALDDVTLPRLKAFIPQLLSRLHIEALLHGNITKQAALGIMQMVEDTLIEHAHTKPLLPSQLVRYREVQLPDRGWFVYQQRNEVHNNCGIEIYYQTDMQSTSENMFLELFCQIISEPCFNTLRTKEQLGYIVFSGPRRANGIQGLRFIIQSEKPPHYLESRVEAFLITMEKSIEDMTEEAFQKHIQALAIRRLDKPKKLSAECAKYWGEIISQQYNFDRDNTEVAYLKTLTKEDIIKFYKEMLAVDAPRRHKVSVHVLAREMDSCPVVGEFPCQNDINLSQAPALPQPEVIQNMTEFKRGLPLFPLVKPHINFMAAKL
IDE cell activ = human IDE activators in live cells, primary screen, fluorescence polarization, HEK cells, FAbeta-B substrate; Insulin-degrading enzyme (Homo sapiens), P14735; FAbeta-B cleavage; 0% vehicle, 100% cell-free pure enzyme wells; activation, % at 5.96 µM; 0.073% of 340,000 active; AID 493087, 2011;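 active = activation above the mean of all tested compounds plus 3 SD, set per screening campaign, cut at about 17% in these data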
CaV13 ICDI inh = Primary screen for inhibitors of IQ motif and Ca2+-dependent inactivation inhibitor domain binding in CACNA1D, Förster resonance energy transfer in living cells, …; HEK cells, CFP/YFP FRET ICDI-IQ, plate reader, 10 min; percent FRET-ratio fall versus neutral wells; inhibition, % at 12.3 µM; 0.098% of 340,000 active; AID 743397;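 active = mean replicate inhibition of at least 30% and at least 1% of replicates passing that level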;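 also: 0% = median of the neutral control wells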
* = called active by the depositor; ? = inconclusive; nt = no result given. An excerpt weighted towards active compounds, which were near 4.1% of everything screened.

SMILES	PfM18AAP inh	ALR inh	PolyA inh	IDE cell inh	IDE cell activ	CaV13 ICDI inh
O=C(CN(c1ccc(F)cc1)S(=O)(=O)c1ccccc1)NC1CC2CCC1C2 (stereo unspecified)	1.2	3.1	-5.9	0.6	5.2	-2.1
Fc1ccc(Br)cc1C1C=C(c2ccc(Br)s2)Nc2ncnn21 (stereo unspecified)	39.2*	88.4*	-2.0	16.0	-19.0	nt
CC(C)c1nc(SCC(=O)Nc2ccc(C(=O)O)cc2)c2c3c(sc2n1)CCCC3	0.7	99.2*	-12.2	-1.3	5.2	-2.4
CCOCCCn1c(-c2ccc(Cl)cc2)n[nH]c1=S	7.7	22.5	-21.8	2.1	-2.1	-6.9
Cc1ccc2[nH]c(=O)c(CN(CCCN3CCOCC3)C(=O)Nc3ccc(Cl)cc3)cc2c1	-8.3	nt	3.1	-1.9	-3.0	-21.0
CC(C)(C)c1csc(NC(=O)c2ccccc2O)n1	-9.2	80.7*	-63.8	-3.0	-0.3	-1.8
C=C(C(=O)c1ccccc1)C(C)C(=C)C(=O)c1ccccc1	3.7	87.2*	-11.7	-0.4	6.9	-3.6
COC(=O)[C@@]12CCCCN1[C@H](c1ccc(SC3CCCCC3)cc1)[C@@H]1C(=O)N(C)C(=O)[C@@H]12	nt	-3.4	-0.5	6.6	0.7	-6.4
S=c1[nH]nc(-c2ccc3ccccc3n2)o1	-30.0	91.0*	1.7	2.7	1.2	-5.2
Cc1ccc(C2=CSC3=NCCN23)cc1	nt	41.7	9.9	-0.1	6.7	-19.2
COc1cc(-c2nc3ccccn3c2/N=C/c2cc(OC)c(O)cc2Cl)ccc1O	14.5	94.3*	-14.1	0.6	3.7	-7.1
CC(CCC(C)C(C)(C)C)[C@@H]1CC[C@H]2C3C[C@H](OS(O)(=S)=S)[C@H]4C[C@H](OS(O)(=S)=S)[C@@H](OS(O)(=S)=S)C[C@]4(C)[C@H]3CC[C@]12C (stereo partly specified) (tested in a mixture with another compound)	nt	98.1*	nt	-10.5	11.4	nt
COCCSc1ccccc1C(=O)N1CCN(c2ccccc2OC)CC1	4.1	56.5	-8.5	6.7	3.8	-4.1
Cc1ccc(CN2CCSc3ccc(C(=O)NCCCN4CCOCC4)cc32)cc1	2.7	98.4*	17.7	1.6	5.8	-4.0
COc1ccc(Cn2ccnc2SCC(=O)Nc2cccc(NC(C)=O)c2)cc1	0.6	98.2*	1.0	1.6	2.7	1.3
CC1=NN(c2ccccc2)C(=O)/C1=C/c1cccc(C)c1	10.1	94.4*	0.0	7.8	0.1	-2.9
c1ccc(-c2nccc(-c3ccco3)n2)nc1	9.6	3.4	11.9	-3.4	3.8	3.7
Cc1cc(C(=O)C[N+]2(C)CCOCC2)c(C)n1-c1ccc(Br)cc1	6.2	-3.9	2.4	-8.1	0.4	-6.6
C/C(=N\Nc1nc(C)cc(C)n1)c1ccc(N2CCOCC2)cc1	8.7	99.2*	-3.2	5.3	0.3	-0.9
O=C(CSc1nc2ccccc2s1)NCc1ccc2c(c1)OCO2	2.5	98.5*	6.2	9.2	2.9	-4.1
Cc1onc(-c2c(F)cccc2Cl)c1C(=O)NCCc1ccncc1	3.3	-6.8	-5.9	1.6	4.1	nt
COC(=O)CSc1nc2[nH]ncc2c(=O)[nH]1	19.3	-0.8	10.9	-6.6	1.9	-1.5
O=C(O)C1CCN(c2ccc(S(=O)(=O)N3CCCCC3)cc2[N+](=O)[O-])CC1	nt	nt	nt	nt	-0.9	-7.0
C=CCn1c(-c2cc(Cl)ccc2OC)n[nH]c1=S	16.8	41.5	1.0	8.2	-0.8	-0.4
CCCOc1ccc(NC(=O)c2c(-c3ccccc3)noc2C)cc1	2.7	11.0	-5.7	5.0	0.5	36.1*
SMILES	PfM18AAP inh	ALR inh	PolyA inh	IDE cell inh	IDE cell activ	CaV13 ICDI inh
[O-][n+]1c2c(c3c4non(O)c4ccc31)CCCC2	20.0	93.9*	-25.0	-0.5	-2.6	-8.2
CCC(C)c1c(N)n(S(=O)(=O)c2ccc(C)cc2)oc1=O (stereo unspecified)	nt	nt	nt	nt	1.8	-5.4
CCCCCCC1(C)NC(=S)N(c2ccccc2)N1 (stereo unspecified)	11.0	-8.6	0.3	-8.6	3.8	5.2
Cc1csc2c(N3CCN(C(=O)c4ccc(C(C)(C)C)cc4)CC3)ncnc12	-3.5	-22.6	17.3	6.7	1.0	-3.0
COc1cccc(-c2nc(CS(=O)(=O)CC(=O)NCc3ccc4c(c3)OCO4)c(C)o2)c1	7.5	95.4*	23.2	1.2	-0.7	-15.3
Cc1cccc(N2CCN(c3ccc4cc(S(=O)(=O)N5CCCCC5)ccc4n3)CC2)c1C	-3.4	-1.6	-3.0	-1.6	5.8	-7.4
COc1ccccc1C(=O)Nc1ccc2nc(SCC(=O)N(C)C)sc2c1	0.7	99.7*	1.7	9.6	-3.3	-4.8
COc1ccc(/C=N/NC(=O)c2ccccc2O)cc1Cn1cc([N+](=O)[O-])cn1	4.6	8.0	?	-2.6	7.9	4.3
CCc1ccc(NC(=O)CSc2nnc(-c3cnccn3)n2C)cc1	2.1	-2.2	0.6	7.7	-4.6	-2.8
Cc1cc(C)cc(NC(=O)CSc2ncc(S(=O)(=O)c3ccccc3)c(=O)[nH]2)c1	-1.3	98.7*	6.3	1.6	nt	-4.7
COc1cc(OC)cc(-c2n[nH]c(=S)n2-c2ccc3c(c2)OCO3)c1	31.7*	nt	-8.6	-3.9	-5.3	-3.7
O=C(O)CCCNS(=O)(=O)/C=C/c1ccccc1	-7.9	-11.3	6.2	0.8	2.7	-7.6
CC(=O)Nc1nc(-c2ccc3c(c2)CC(C)N3C(=O)C2CC2)c(C)s1 (stereo unspecified)	2.1	98.7*	-0.4	3.6	-0.5	-2.3
c1coc(CSSCc2ccco2)c1	nt	98.3*	nt	-4.6	-5.5	-7.8
OC(CCCN1CCCCC1)(c1ccccc1)c1ccc(C(F)(F)F)cc1 (stereo unspecified)	nt	nt	nt	nt	6.5	-6.6
CC(=O)N1CCC2(CC1)NC(=O)N(c1ccccc1)N2	6.2	98.2*	-7.3	-4.0	3.3	-1.8
C=CCn1c(C)cc(C(=O)CSc2n[nH]c(N)n2)c1C	2.2	97.6*	-5.5	-0.1	8.2	-5.7
N#Cc1ccc(S(=O)(=O)Nc2ccccc2N2CCOCC2)cc1	nt	4.1	nt	-4.8	4.7	-2.1
Cc1ccc(C(=O)NCc2ccco2)cc1Br	-12.2	40.7	-3.6	4.8	-0.2	-3.8
Cc1ccc(NC(=O)CSCC#N)cc1Cl	-2.1	98.9*	9.6	3.1	3.9	-2.1
COc1ccc(N2CCN(C(C)C(=O)N3CC(C)OC(C)C3)CC2)cc1 (stereo unspecified)	7.6	39.3	nt	-0.3	4.5	-2.9
COc1cc(/C=N/NC(=O)CCc2ccccc2)ccc1O	-2.2	99.0*	26.8	3.2	2.1	-5.3
S=c1[nH]nc(C2CCCCC2)n1/N=C/c1ccccn1	15.0	96.0*	-0.3	4.8	2.7	-2.4
